Assay results reported in ChEMBL document CHEMBL3988442, “University of Dundee, Small-Polar-MMV Screening Library” (2021).
About 13,000 (27%) of roughly 48,000 compounds showed an effect of 50% or more. Some of the results follow.

Each compound was assayed on Wolbachia pipientis (assay: Anti-Wolbachia Cell-Based Screen). Conditions: 5 µM.
Assay type: functional
Design: scale not given: in the data most compounds retested in dose-response had high values

**Q.** Which “Percent Effect” value does the source give for `CCc1nc(NC(=O)NCCc2cscn2)nn1C` here?
**A.** The value was -7.78%.

**Q.** `CCS(=O)(=O)N1CC(c2nc(-c3ccncc3)no2)C1` was tested. Which “Percent Effect” value did it give?
**A.** Its value is -18.6%.

**Q.** `CCN(CC)CC[C@H]1CN(C(=O)c2ccc(F)cc2)CC[C@H]1CC(=O)O` was tested. Which “Percent Effect” value did it give?
**A.** Its value is 0.9693%.

**Q.** `CN1CCN(C(=O)C2CCCN2c2ncnc3ccsc23)CC1` (stereo not drawn) was tested. Which “Percent Effect” value did it give?
**A.** Its value is -5.799%.

**Q.** `O=C(CN1CCC(c2cccc(F)c2)C1)NCc1ccco1` (stereo not drawn) was tested. Which “Percent Effect” value did it give?
**A.** Its value is -26.03%.

**Q.** Which “Percent Effect” value does the source give for `c1cc(-c2n[nH]cc2-c2ccnc(N3CCCC3)n2)ccn1` here?
**A.** The value was 100.8%.

**Q.** `O=C(Nc1ccccc1OCC(F)F)N[C@@H]1C=C[C@H](CO)C1` was tested. Which “Percent Effect” value did it give?
**A.** Its value is -12.74%.

**Q.** For `Cc1ccc(N2CCCN(C(=O)CCc3nccs3)CC2)nn1`, which “Percent Effect” value is on record?
**A.** Its value is 105.9%.

**Q.** With `O=C(CCNC(=O)c1ccccc1N1CCOCC1)NC1CCCC1` as the compound, how does the “Percent Effect” value read?
**A.** The value was 3.858%.

**Q.** For `O=C(NC1(C(=O)NCC2CC2)CCCC1)C1Cc2cc(F)ccc2O1` (stereo not drawn), which “Percent Effect” value is on record?
**A.** The value was -11.6%.

**Q.** With `CCN(C)S(=O)(=O)N(CC)Cc1cccc(-c2ccncc2)c1` as the compound, how does the “Percent Effect” value read?
**A.** Its value is 31.71%.

**Q.** For `CCc1noc(-c2cccc(OCC(=O)NC(C)C)c2)n1`, which “Percent Effect” value is on record?
**A.** The value was 95.64%.

**Q.** For `CN(C)C[C@@H]1CCC[C@@H]2CN(c3cccnc3)C[C@@H]21.O=C(O)C(F)(F)F`, which “Percent Effect” value is on record?
**A.** Its value is 5.573%.

**Q.** `CC(C)C(C(=O)NCc1ccccc1-n1cccn1)N(C)C` (stereo not drawn) was tested. Which “Percent Effect” value did it give?
**A.** The value was -20.85%.

**Q.** For `Cc1cccc(CN2Cc3[nH]nc(COCC4CC4)c3C2)n1.O=C(O)C(F)(F)F`, which “Percent Effect” value is on record?
**A.** The value was -6.126%.

**Q.** Which “Percent Effect” value does the source give for `O=C(c1cc(Cl)c2c(c1)OCCCO2)N(CC1CCOC1)C1CC1` (stereo not drawn) here?
**A.** The value was -3.487%.

**Q.** For `CCc1ncc(C(=O)N2CCN(c3cnn(C)c(=O)c3)CC2)cn1`, which “Percent Effect” value is on record?
**A.** The value was -4.796%.

**Q.** With `O=C(CCc1cccs1)N1CCCC(N2CCNC2=O)C1` (stereo not drawn) as the compound, how does the “Percent Effect” value read?
**A.** The value was 103.5%.

**Q.** For `COCCNc1nc2c(c(NCc3cnc(C)cn3)n1)CCNCC2`, which “Percent Effect” value is on record?
**A.** Its value is -9.122%.

**Q.** For `Cc1nn(C)c(C)c1OCC(=O)N1CCCc2c(F)ccc(F)c21`, which “Percent Effect” value is on record?
**A.** The value was -4.523%.

**Q.** `N#CC1CCCN(c2ncnc3c2CCN(Cc2ccccc2)CC3)C1` (stereo not drawn) was tested. Which “Percent Effect” value did it give?
**A.** Its value is 115%.

**Q.** Which “Percent Effect” value does the source give for `O=S(=O)(c1cccs1)N1CCN2C[C@H](OCC3CC3)C[C@H]2C1` here?
**A.** Its value is 12.99%.

**Q.** `O=C(O)Cc1nc2nccc(-c3ccc(F)cc3)n2n1` was tested. Which “Percent Effect” value did it give?
**A.** The value was 127%.

**Q.** With `Cc1ccccc1NC(=O)N1CC[C@@H]2CN(CC(C)C)S(=O)(=O)[C@@H]2CC1` as the compound, how does the “Percent Effect” value read?
**A.** The value was -60.79%.

**Q.** `O=C(NC[C@]1(O)CN(Cc2ccc(F)cc2)C[C@H]1O)c1ccccn1` was tested. Which “Percent Effect” value did it give?
**A.** The value was 127.5%.

**Q.** Which “Percent Effect” value does the source give for `CN(C)CCN(C)c1ccc(-c2nc(COc3ccccc3)no2)cn1` here?
**A.** The value was -2.014%.

**Q.** For `Cn1cc(-c2c(C#N)c(N)nc3c2CCc2[nH]ccc2-3)cn1`, which “Percent Effect” value is on record?
**A.** Its value is 4.236%.

**Q.** For `CN1CCN(Cc2cn3c(n2)CN(Cc2ccccn2)CC3)CC1`, which “Percent Effect” value is on record?
**A.** The value was 100%.

**Q.** How did the “Percent Effect” value turn out when `Cn1ccc(CN2CCC(CC(=O)N3CCCC3)CC2)cc1=O` was run?
**A.** Its value is 63.9%.

**Q.** How did the “Percent Effect” value turn out when `O=C(O)C(F)(F)F.O=C(c1ccoc1)N1CCCC2(CCC(=O)N2Cc2cccnc2)C1` (stereo not drawn) was run?
**A.** The value was -3.168%.

**Q.** Which “Percent Effect” value does the source give for `CCc1nc(C2CCCN(C(=O)c3ccc(O)nc3)C2)no1` (stereo not drawn) here?
**A.** Its value is 94.4%.

**Q.** Which “Percent Effect” value does the source give for `CC(C)OCCC1CCCCN1S(N)(=O)=O` (stereo not drawn) here?
**A.** The value was 5.549%.

**Q.** For `CCCC(Nc1c(C#N)c(=O)n(C)c(=O)n1C)c1ccc(F)cc1F` (stereo not drawn), which “Percent Effect” value is on record?
**A.** The value was -0.1424%.

**Q.** How did the “Percent Effect” value turn out when `COc1cccc2c1CCN(C(=O)NCc1nnc3ccccn13)C2` was run?
**A.** Its value is -4.622%.

**Q.** With `CSc1nccn1-c1cccc(C(=O)NCC(F)(F)F)c1` as the compound, how does the “Percent Effect” value read?
**A.** Its value is 95.57%.

**Q.** With `CCOC(C)c1noc(CN2CCN(Cc3ccno3)CC2)n1` (stereo not drawn) as the compound, how does the “Percent Effect” value read?
**A.** The value was -9.724%.

**Q.** `CN(C(=O)c1cccc(NCc2cccs2)c1)C(C1CC1)C1CC1` was tested. Which “Percent Effect” value did it give?
**A.** The value was 113%.

**Q.** With `COc1nn(C)c2c1CCCN(S(=O)(=O)c1ccccc1F)C2` as the compound, how does the “Percent Effect” value read?
**A.** Its value is 9.619%.

**Q.** How did the “Percent Effect” value turn out when `CCOCCn1nc(C)cc1C(=O)N1CCOCC(CO)C1` (stereo not drawn) was run?
**A.** The value was -4.092%.

**Q.** Which “Percent Effect” value does the source give for `O=C([C@H]1CCCO1)N1CC[C@@H](O)[C@@H]1Cc1ccccc1` here?
**A.** The value was 97.77%.

**Q.** For `Cc1cc(NC(=O)NCc2ccccn2)n(C)n1`, which “Percent Effect” value is on record?
**A.** Its value is 11.39%.

**Q.** For `O=C(NCCc1csc(N2CCCC2)n1)N(C1CCCC1)C1CC1`, which “Percent Effect” value is on record?
**A.** Its value is -4.119%.

**Q.** With `CC(O)(CCc1ccccc1)CNC(=O)c1ccc(F)cc1` (stereo not drawn) as the compound, how does the “Percent Effect” value read?
**A.** Its value is -3.449%.

**Q.** How did the “Percent Effect” value turn out when `COc1ccc2c(c1)C(=O)N(C)C1(CCN(CC3CC3)CC1)N2` was run?
**A.** The value was -12.56%.

**Q.** `CCCn1nc(C)c(CNC(=O)C2COc3ccc(OC)cc3C2)c1C` (stereo not drawn) was tested. Which “Percent Effect” value did it give?
**A.** The value was -13.51%.

**Q.** How did the “Percent Effect” value turn out when `CNS(=O)(=O)c1cccc(CNC(=O)NCC2CCOC2)c1` (stereo not drawn) was run?
**A.** The value was -2.881%.

**Q.** Which “Percent Effect” value does the source give for `CO[C@@H]1CCN(S(=O)(=O)c2cn(C)cn2)[C@H]1Cc1ccncc1.O=C(O)C(F)(F)F` here?
**A.** The value was 7.215%.

**Q.** For `Cc1cc(C(=O)N2C[C@@H](CN3CCCCC3)[C@@H](CO)C2)ccc1O`, which “Percent Effect” value is on record?
**A.** Its value is -7.322%.

**Q.** Which “Percent Effect” value does the source give for `CN1CCC(c2cccc(-c3cccc(C(=O)O)c3)n2)CC1` here?
**A.** The value was 172.2%.

**Q.** Which “Percent Effect” value does the source give for `CCn1cc(S(=O)(=O)NC(CO)Cc2c[nH]c3ccccc23)cn1` (stereo not drawn) here?
**A.** Its value is -10.13%.

**Q.** How did the “Percent Effect” value turn out when `CCN(Cc1noc(C)n1)C(=O)C(c1ccc(C)cc1)N(C)C` (stereo not drawn) was run?
**A.** Its value is -5.423%.

**Q.** Which “Percent Effect” value does the source give for `CC(C)(O)c1cc(CC2(NCc3ccccc3Cl)COC2)no1` here?
**A.** The value was -20.02%.

**Q.** For `O=c1[nH]c(CN2CCN(CC(F)(F)F)CC2)nc2ccccc12`, which “Percent Effect” value is on record?
**A.** Its value is -9.937%.
